# Assay outcomes as filed in PubChem BioAssay.
# The list is not random: actives were taken first. Their share in the collection is about 3.2%.
# aDG glyco act: alpha-DG glycosylation activation; Pro5-aDG cells, alpha-DG glycosylation AlphaScreen (IIH6); 0% Pro5, 100% B10-LARGE cell signal; activation, % at 10 µM; 0.22% of 360,000 active; AID 624168;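 active means activation of at least 8% versus controls, or a plate z-score of at least 8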;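 further: Pro5 are CHO cells carrying HIG-tagged alpha-DG that lacks glycosylation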
# PfGluPho inh: PfG6PD (Plasmodium falciparum) enzyme inhibition. PfGluPho enzyme, NADPH resazurin-diaphorase fluorescence. inhibition, % at 20 µM. 0.78% of 350,000 active. AID 504690;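 active means inhibition reaching at least a set limit at 20 µM in the primary screen, cut at about 59% in these data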;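 further: 0% = DMSO wells with substrate and 100% = DMSO wells lacking glucose-6-phosphate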
# FAS-TE inh: FAS thioesterase (human) inhibition; AID 602261; inhibition, % at 15 µM; recombinant FAS-TE, OMFH fluorogenic substrate, fluorescence endpoint; 0.67% of 360,000 active;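 active means compounds whose normalised, plate-corrected inhibition of enzyme fluorescence in the single-dose primary screen is 50% or more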;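 further: 0% = DMSO with enzyme and 100% = substrate without enzyme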
# Target sequence (P49327 whole entry, looked up): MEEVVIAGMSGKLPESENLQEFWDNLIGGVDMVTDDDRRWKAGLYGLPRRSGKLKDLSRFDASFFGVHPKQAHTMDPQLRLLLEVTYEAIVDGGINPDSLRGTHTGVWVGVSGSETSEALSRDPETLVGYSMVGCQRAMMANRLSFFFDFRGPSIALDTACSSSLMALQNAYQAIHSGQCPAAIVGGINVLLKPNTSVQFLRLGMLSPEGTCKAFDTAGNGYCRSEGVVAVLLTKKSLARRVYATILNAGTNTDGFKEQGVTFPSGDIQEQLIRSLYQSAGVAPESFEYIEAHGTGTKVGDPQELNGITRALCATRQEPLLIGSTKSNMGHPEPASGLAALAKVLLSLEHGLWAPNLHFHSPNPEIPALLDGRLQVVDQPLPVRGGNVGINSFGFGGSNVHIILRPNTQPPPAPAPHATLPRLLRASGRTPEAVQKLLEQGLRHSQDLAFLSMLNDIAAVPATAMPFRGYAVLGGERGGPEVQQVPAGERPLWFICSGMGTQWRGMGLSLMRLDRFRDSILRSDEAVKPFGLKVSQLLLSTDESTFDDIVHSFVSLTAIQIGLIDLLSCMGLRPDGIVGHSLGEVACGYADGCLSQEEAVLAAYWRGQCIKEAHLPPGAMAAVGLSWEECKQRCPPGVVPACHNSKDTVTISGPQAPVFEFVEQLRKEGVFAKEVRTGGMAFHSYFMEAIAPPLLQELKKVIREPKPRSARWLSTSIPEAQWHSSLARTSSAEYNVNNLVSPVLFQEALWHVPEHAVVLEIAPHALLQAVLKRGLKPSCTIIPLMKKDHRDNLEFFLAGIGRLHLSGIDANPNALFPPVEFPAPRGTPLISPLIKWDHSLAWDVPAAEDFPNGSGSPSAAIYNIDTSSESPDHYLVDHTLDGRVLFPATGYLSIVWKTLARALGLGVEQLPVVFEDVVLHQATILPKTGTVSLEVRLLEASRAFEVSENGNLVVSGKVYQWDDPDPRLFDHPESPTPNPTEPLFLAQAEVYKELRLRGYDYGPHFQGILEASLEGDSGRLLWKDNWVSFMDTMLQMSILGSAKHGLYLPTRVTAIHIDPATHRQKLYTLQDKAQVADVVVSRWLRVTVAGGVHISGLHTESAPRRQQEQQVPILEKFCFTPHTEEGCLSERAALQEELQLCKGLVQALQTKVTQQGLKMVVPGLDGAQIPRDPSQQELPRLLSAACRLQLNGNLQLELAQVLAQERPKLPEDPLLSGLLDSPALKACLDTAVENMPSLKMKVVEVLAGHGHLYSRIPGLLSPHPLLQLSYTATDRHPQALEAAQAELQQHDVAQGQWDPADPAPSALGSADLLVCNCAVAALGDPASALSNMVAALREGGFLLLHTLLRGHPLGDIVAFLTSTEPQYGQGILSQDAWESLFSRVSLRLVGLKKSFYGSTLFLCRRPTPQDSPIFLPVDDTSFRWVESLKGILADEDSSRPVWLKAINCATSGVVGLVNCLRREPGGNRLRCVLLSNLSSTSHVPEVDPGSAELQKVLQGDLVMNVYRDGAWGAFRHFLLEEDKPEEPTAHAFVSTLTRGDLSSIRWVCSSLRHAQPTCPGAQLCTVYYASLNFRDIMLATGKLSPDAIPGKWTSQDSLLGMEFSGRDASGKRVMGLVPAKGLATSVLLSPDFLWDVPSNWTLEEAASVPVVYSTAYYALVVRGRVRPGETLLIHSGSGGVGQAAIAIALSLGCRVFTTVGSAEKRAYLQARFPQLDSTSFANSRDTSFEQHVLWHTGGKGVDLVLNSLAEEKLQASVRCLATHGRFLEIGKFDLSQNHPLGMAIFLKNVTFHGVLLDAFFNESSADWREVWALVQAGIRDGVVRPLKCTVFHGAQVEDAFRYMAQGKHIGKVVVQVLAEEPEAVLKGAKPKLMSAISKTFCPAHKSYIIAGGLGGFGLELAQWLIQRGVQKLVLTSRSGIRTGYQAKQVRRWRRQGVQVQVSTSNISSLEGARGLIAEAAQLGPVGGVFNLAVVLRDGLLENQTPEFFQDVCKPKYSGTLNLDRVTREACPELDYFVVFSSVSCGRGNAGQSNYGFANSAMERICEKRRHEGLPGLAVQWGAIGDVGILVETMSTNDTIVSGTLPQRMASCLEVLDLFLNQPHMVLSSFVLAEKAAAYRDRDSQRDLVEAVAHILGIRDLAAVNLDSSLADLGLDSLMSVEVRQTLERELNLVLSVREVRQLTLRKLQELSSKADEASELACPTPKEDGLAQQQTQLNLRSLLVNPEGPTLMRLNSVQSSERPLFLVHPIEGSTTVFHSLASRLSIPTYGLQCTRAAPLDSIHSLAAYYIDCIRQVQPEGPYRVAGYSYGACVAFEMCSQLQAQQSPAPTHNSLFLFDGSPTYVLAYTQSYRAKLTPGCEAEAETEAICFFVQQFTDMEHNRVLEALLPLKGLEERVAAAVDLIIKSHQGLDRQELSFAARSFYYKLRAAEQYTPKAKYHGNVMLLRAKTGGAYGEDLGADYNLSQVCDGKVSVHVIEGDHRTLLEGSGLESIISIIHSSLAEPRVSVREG
# CRFBP-R2 block: CRF-BP/CRF-R2 complex antagonism | HEK293 CRF-R2/CRF-BP, CRF-induced calcium fluorescence | inhibition, % at 11.8 µM | 0.59% of 350,000 active;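 active means inhibition of the ligand-induced calcium signal above about 50% at the single tested concentration, limit read from the data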
# Cardio protect: modulators protecting cardiomyocytes from myocardial damage; H9c2 cardiomyocytes, H2O2 injury protection, ATPLite, 2 h; protection from H2O2 cell death, % at 20 µM; 0.63% of 360,000 active;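 active means compounds giving at least 50% protection of heart cells from peroxide-induced death in the single-dose screen, raw or plate-pattern-corrected value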;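 further: 0% = DMSO wells with peroxide and 100% = DMSO wells without peroxide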
# CRFBP-R2 agonist: agonists of human CRF-binding protein/CRF-R2 receptor complex; HEK293 CRF-R2/CRF-BP, calcium dye fluorescence (FLIPR); percent of saturating CRF peptide response; activation, % at 13.2 µM; 0.46% of 350,000 active; AID 588473;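 active means activation of at least 50%, plus an integration ratio under a set limit after plate pattern correction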;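 further: plate controls were neutral control wells without compound for no effect and CRF at EC100 for full effect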
# FAS-TE inh conf: confirmation of human fatty acid synthase thioesterase inhibitors. shares compounds with FAS-TE inh. recombinant FAS-TE, OMFH fluorogenic substrate, fluorescence. inhibition, % at 15 µM. 45% of 2,300 active. AID 624325;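 active means compounds inhibiting the enzyme by at least 50% at 15 µM in any one of the replicates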;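 further: 0% = enzyme with DMSO only and 100% = wells lacking enzyme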
# The depositor's hits bear a star; . = no result shown.
SMILES,aDG glyco act,PfGluPho inh,FAS-TE inh,CRFBP-R2 block,Cardio protect,CRFBP-R2 agonist,FAS-TE inh conf
CC(C)CN(CC(C)C)C(=O)C12CCC(C)(C(=O)C1)C2(C)C (stereo unspecified),0,0,0,-17,1,0,.
Cc1cccn2c(=O)c3cc(C#N)c(=NC(=O)c4ccccc4)n(Cc4ccco4)c3nc12,1,21,31,-7,43,7,.
Cc1cccc(-c2nnc(SCC(=O)C(C)(C)C)n2C)c1,0,0,-3,-2,4,3,.
COc1ccc(C(=O)COC(=O)c2cc([N+](=O)[O-])ccc2N2CCOCC2)c(OC)c1,2,13,75*,-6,15,0,75*
COc1ccc(C(=O)O)cc1NC(=S)NC(=O)c1ccc(-c2ccc(Cl)cc2)o1,0,-13,58*,86*,-1,-2,66*
CN1CC=C2C(C#N)=C(N)C(C#N)(C#N)C(c3ccsc3)C2C1 (stereo unspecified),0,-16,-72,-15,1,32,.
C=CCOc1c(CNC2CCCC2)cc(Cl)cc1OC,0,-10,-5,0,3,0,.
O=C1C=C(c2ccc(Cl)c(C(F)(F)F)c2)C[C@@H](c2ccc3c(c2)OCO3)C1,0,-5,75*,-13,-9,5,58*
Cc1nc(N2CCN(S(=O)(=O)c3ccccc3C#N)CC2)c2c(-c3cccs3)csc2n1,0,15,51*,-6,22,7,30
COc1ccccc1NC(=S)NNC(=O)c1ccc(Cl)cc1Cl,3,-19,-1,5,-5,1,.
Cc1ccc([N+](=O)[O-])cc1N/C=C1\CCCCC1=O,1,41,9,-37,-17,-1,.
CCn1c(=O)c(C(=O)NCc2ccccc2Cl)c(O)c2ccccc21,0,-23,19,-22,41,6,.
O=C(/C=C\c1ccccc1OC(=O)c1ccccc1F)c1cc2ccccc2o1,0,7,20,9,-21,0,.
Fc1ccccc1Cc1noc(CN2CCC(OCc3cccnc3)CC2)n1,0,3,-4,-2,6,1,.
O=C(NCc1ccc2c(c1)OCO2)c1ccc(C2SCC(=O)N2Cc2ccco2)cc1 (stereo unspecified),0,9,59*,26,-4,2,50*
O=C(Nc1cccc(C(=O)O)c1)/C(=C\c1cccc([N+](=O)[O-])c1)NC(=O)c1ccc(Br)cc1,0,-15,69*,7,1,-1,75*
CC(=O)Nc1nc2n(n1)C(c1ccccc1)C=C(c1ccccc1)N2 (stereo unspecified),0,11,-7,-11,10,48,.
COc1ccc(OC)c(S(=O)(=O)N2CCc3ccccc32)c1,0,26,10,-4,-4,1,.
C[C@]12C(=O)N(c3ccccc3)C(=O)N1[C@H]1c3ccccc3OC[C@@H]1[C@H]2c1ccccc1,0,6,79*,-11,8,3,12
COc1ccc(Cl)cc1-c1cc(C(=O)NCc2cccc(Cl)c2)[nH]n1,1,.,51*,.,8,.,51*
O=C(NC1CCCC1)C(c1c[nH]c2ccccc12)N(C(=O)Cn1nnc(-c2ccc(Cl)cc2)n1)c1ccccc1 (stereo unspecified),0,-10,64*,13,43,3,30
COc1ccc(NC(=O)C2CC2(Cl)Cl)cc1S(=O)(=O)N1CCCCC1 (stereo unspecified),-1,-24,1,-12,6,-1,.
COc1ccc(C(=O)Nc2cc3c(cc2N2CCCCC2)n(C)c(=O)n3C)cc1OC,0,9,2,18,30,-2,.
Cc1ccc(S(=O)(=O)Nc2ccc3c(c2)CC(=O)N([C@H](C)CO)C[C@@H](C)[C@H](CN(C)Cc2ccc(-c4ccccc4)cc2)O3)cc1,1,27,73*,-2,-8,9,23
O=C(COC(=O)c1ccc(Cl)cc1O)NC(=O)C1CCCCC1,0,11,-3,0,-2,1,.
SMILES,aDG glyco act,PfGluPho inh,FAS-TE inh,CRFBP-R2 block,Cardio protect,CRFBP-R2 agonist,FAS-TE inh conf
COc1ccc(-c2ccc3c(c2)S(=O)(=O)c2cccc(C(=O)NCCOc4ccccc4)c2C3=O)cc1OC,2,-9,-8,-8,0,16,.
CC(C)(C)c1ccc(OCCC(=O)OCC(=O)NC2CCCCC2)cc1,0,-7,57*,0,-2,1,55*
CC(C)NC(=O)N(C)C[C@H]1Oc2c(NC(=O)Nc3ccc(C(F)(F)F)cc3)cccc2C(=O)N([C@H](C)CO)C[C@@H]1C,0,12,82*,-12,11,2,86*
CCCn1c(=O)c(C(=O)NC(C)c2ccccc2)c(O)c2ccccc21 (stereo unspecified),0,-2,17,-11,44,3,.
C[C@]12C(=O)N(c3ccc(C(F)(F)F)cc3)C(=O)N1[C@@H]1c3ccccc3OC[C@@H]1[C@H]2c1ccccc1,0,17,60*,-6,-11,5,26
CN(C)CCCNC(=O)c1cc(C(=O)c2ccccc2)c[nH]1,0,-5,-4,7,-4,-1,.
O=C(Nc1ccc2c(c1)OCCO2)C(c1ccnc2ccccc12)N1CCN(c2ccc(C(F)(F)F)cn2)CC1 (stereo unspecified),0,.,92*,.,-6,.,33
COc1ccc(C(=O)COC(=O)C(CCSC)NC(=O)COc2ccccc2)cc1 (stereo unspecified),0,1,64*,-2,0,0,14
C/C(=C\c1ccc(C(=O)O)cc1)c1ccc2c(c1)C(C)(C)CCC2(C)C,0,-41,73*,29,14,0,34
O=C(Nc1cccc(S(=O)(=O)NC2=NCCCCC2)c1)c1cc(-c2ccc(Cl)cc2)nc2ccccc12,0,5,57*,-17,2,2,27
C[C@H]1COc2cccc(N3CCSCC3)c2S(=O)(=O)N1,0,.,-11,.,.,.,.
